Experimental findings from PubChem BioAssay (Tox21) are described below.

Values joined by “and” are separate entries in the source; they are usually repeats but may differ in a detail not shown here. Equal entries are not always repeated. Results filed as inconclusive are left out. A structure can be active in one record and inactive in another. Active and inactive are the calls of the source. Unless noted, calls follow the shape of the dose curve; as a rule, active = well fitted curve in the direction sought with a large enough effect in the repeat runs; inconclusive = weak or mixed curves; inactive = no such curve, though single readings can be large; an effect the other way counts as inactive or inconclusive.

Assay [1] can be described thus: qHTS RealTime-Glo MT Cell Viability Assay in HepG2 cells - 24 hour (AID 1224867). Also: nearly all actives have a fitted effect of over 50% in size. Also: potency is read from the fitted curve at half-maximal effect. Put shortly: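 HepG2 cells (600/well) were dispensed with RealTime-Glo reagents, incubated 5 h at 37 °C, then treated with compounds in DMSO for up to 40 h. Nonlytic NanoLuc luminescence reflecting viable cells was read at each stated time point.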
On the technique in general: qHTS replaces the single test concentration by a dilution series.

Assay [2] can be described thus: qHTS RealTime-Glo MT Cell Viability Assay in HEK293 cells - 32 hour (AID 1224868). Also: nearly all actives have a fitted effect of over 50% in size. Also: potency is read from the fitted curve at half-maximal effect. Put shortly: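 HEK293 cells seeded with NanoLuc/prosubstrate reagent, rested 5 h at 37 C, then dosed and kept at 37 C up to 40 h. Nonlytic real-time luminescence from viable cells read at 0, 8, 16, 24, 32 and 40 h.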
Assay [3] in a line: A CellTox Green Cytotoxicity Assay to monitor cytotoxicity in HEK293 cells - 0 hour (AID 1224869). Also: nearly all actives have a fitted effect of over 50% in size. Put shortly:
(§1)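 Fluorescence from a DNA-binding dye excluded by viable cells was measured repeatedly in the same HEK293 wells (600 cells/well) during continuous compound exposure at 37 C. Each assay gives one read point: 0, 8, 16, 24, 32 or 40 h.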

Assay [4] in a line: qHTS RealTime-Glo MT Cell Viability Assay in HepG2 cells - 40 hour (AID 1224870). Also: nearly all actives have a fitted effect of over 50% in size. Also: potency is read from the fitted curve at half-maximal effect. Put shortly:
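HepG2 cells mixed with RealTime-Glo MT reagents (NanoLuc plus cell-permeant prosubstrate) were seeded at 600 cells/well, incubated 5 h at 37 C/5% CO2, then pinned with compounds in DMSO; nonlytic luminescence tracked viability during 40 h treatment.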

Assay [5] in a line: A CellTox Green Cytotoxicity Assay to monitor cytotoxicity in HEK293 cells - 40 hour (AID 1224871). Also: nearly all actives have a fitted effect of over 45% in size. Also: potency is read from the fitted curve at half-maximal effect. Put shortly:
as §1

Assay [6] can be described thus: qHTS assay to identify small molecule agonists of H2AX - cell viability counter screen (AID 1224847; calls by dose curve; also: nearly all actives have a fitted effect of over 30% in size; also: potency is read from the fitted curve at half-maximal effect). Put shortly: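 Cytotoxicity counter screen in wild-type CHO-K1 cells: a 3 hr compound treatment at 37C across 15 concentrations, followed by CellTiter-Glo luminescence to gauge viable cells.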
A short description of assay [7]: qHTS assay to identify small molecule agonists of the estrogen related receptor (ERR) signaling pathway from Tox21 library (AID 1224849; calls by dose curve; also: nearly all actives have a fitted effect of over 15% in size). Conditions: ERR reporter cell line, ONE-Glo luciferase, 18 h. Put shortly:
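Luminescent agonist read-out (One-Glo, 30-minute room-temperature incubation) following 18-hour compound treatment at 37 C of the ERR cell line, which had been plated 6 hours before dosing.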

Assay [8] in a line: qHTS assay to identify small molecule antagonists of the estrogen related receptor (ERR) signaling pathway from Tox21 library (AID 1224848). Also: nearly all actives have a fitted effect of over 50% in size. Put shortly: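 Tox21 10K compounds in DMSO tested for ERR pathway antagonism in NTP's ERR cell line; 18 h, 37 C exposure; ONE-Glo luminescence.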
% is scaled to controls: 0 for no effect and ±100 for the full control effect.

As for `O=C(OCc1ccccc1)c1ccc(O)cc1`, the Potency entry in assay [1], in assay [2], in assay [3], in assay [4] and in assay [5] was “inactive” each time.

Consider `CN(C)c1ccc2nc3ccc(=[N+](C)C)cc-3sc2c1`, for which the Potency was 21.7 µM (active) and 45 µM (active) and 43.8 µM (active) in assay [6]; 16.7 µM (active) and 12.3 µM (active) and 19 µM (active) in assay [1]; 1.87 µM (active) and 1.74 µM (active) and 2.68 µM (active) in assay [2]; 21 µM (active) and 12.3 µM (active) and 23.9 µM (active) in assay [4]. Also, the activity change, positive = activation in assay [7] (at 42.5 µM (top of the series)) is -59.7% (inactive) and -55.3% (inactive); in assay [7] (at 92.4 µM (top of the series)), -71.3% (inactive). Further, the Potency result in assay [3] and in assay [5] was “inactive” each time.

Consider `CCN(CC)C(=S)SSC(=S)N(CC)CC`, for which the Potency result in assay [6] and in assay [3] was “inactive” each time. In addition, the activity change, positive = activation in assay [7] (at 42.5 µM (top of the series)) is -68.2% (inactive); in assay [7] (at 92.4 µM (top of the series)), -75.7% (inactive) and -76.4% (inactive). The Potency in assay [1] was 436 nM (active) and 398 nM (active) and inactive; in assay [2], 174 nM (active) and 89.1 nM (active) and 13.4 µM (active); in assay [4] it was 100 nM (active); in assay [5], 155 nM (active) and 5.62 µM (active) and 84.9 nM (active).

Take `CC[C@H]1CN2CCc3cc(OC)c(OC)cc3[C@@H]2C[C@@H]1C[C@H]1NCCc2cc(OC)c(OC)cc21`: the Potency was 15.5 nM (active) and 42.5 nM (active) in assay [2]; 55.1 µM (active) in assay [5]. Moreover, the Potency result in assay [3] was “inactive”.

As to `CCN(CC)CCOc1ccc(/C(=C(\Cl)c2ccccc2)c2ccccc2)cc1`, the Potency is 81.7 µM (active) in assay [6]; 28.1 µM (active) and 23.9 µM (active) in assay [1]; 14.1 µM (active) and 19 µM (active) in assay [2]; 17.7 µM (active) and 23.9 µM (active) in assay [4]; 19.9 µM (active) and 23.9 µM (active) in assay [5]. Besides, the Potency result in assay [3] was “inactive”.

`O=Nc1ccc(Nc2ccccc2)cc1`: the Potency is 50.8 µM (active) in assay [6]; 6.2 µM (active) and 9.77 µM (active) in assay [2]; 5.53 µM (active) and 6.92 µM (active) in assay [5]. Further, the Potency entry in assay [8] and in assay [3] was “inactive” in each case. Also, in assay [7] (at 92.4 µM (top of the series)), the activity change, positive = activation is -76% (active).

For the molecule `OCCN1CCNCC1`, the Potency result in assay [6], in assay [1], in assay [3], in assay [4] and in assay [5] was “inactive” each time. In addition, in assay [7] (at 92.4 µM (top of the series)), the activity change, positive = activation is 9.65% (inactive) and -11.4% (inactive). The Potency in assay [2] is 7.9 µM (active).

With `CC(C)(C)c1ccc(O)c(C(C)(C)C)c1`, in assay [7] (at 92.4 µM (top of the series)), the activity change, positive = activation is -41% (inactive) and -33.5% (inactive). Moreover, the Potency was 38.7 µM (active) in assay [2]; 24.4 µM (active) and 34.7 µM (active) in assay [5]. Also, the Potency entry in assay [3] and in assay [4] was “inactive” in each case.

As to `CC(C)CCCCCCc1ccc(O)cc1`, the Potency is 91.4 µM (active) and 56.6 µM (active) in assay [6]; 22.3 µM (active) and inactive in assay [1]; 2.23 µM (active) in assay [2]; 25 µM (active) and inactive in assay [4]; 19.8 µM (active) and 38.9 µM (active) in assay [5]. Moreover, in assay [3], the Potency entry is “inactive”.

As for `CCc1cc(C(C)(C)C)c(O)c(C(C)(C)C)c1`, the Potency result in assay [1], in assay [2], in assay [3] and in assay [4] was “inactive” in each case. Further, in assay [5], the Potency is 21.9 µM (active).

As for `CC(C)C(=O)c1c(C(C)C)nn2ccccc12`, the Potency result in assay [8], in assay [1], in assay [2], in assay [3], in assay [4] and in assay [5] was “inactive” in each case. Further, in assay [7] (at 42.5 µM (top of the series)), the activity change, positive = activation was -9.6% (inactive).

`CC(C)(c1ccccc1)c1ccc(Nc2ccc(C(C)(C)c3ccccc3)cc2)cc1`: the Potency entry in assay [6], in assay [1], in assay [2], in assay [3], in assay [4] and in assay [5] was “inactive” in each case. Further, the activity change, positive = activation in assay [7] (at 92.4 µM (top of the series)) is -43.2% (inactive) and -18.6% (inactive).

As to `COc1nc(C)nc(Cl)c1NC1=NCCN1`, the Potency entry in assay [6], in assay [1], in assay [2], in assay [3], in assay [4] and in assay [5] was “inactive” each time.

Consider `CC(C)(C)c1cc(C(C)(C)C)c(O)c(C(C)(C)C)c1`, for which the Potency result in assay [1], in assay [2], in assay [3] and in assay [4] was “inactive” throughout. Further, the Potency in assay [5] is 54.9 µM (active) and 34.7 µM (active).

For `CCC(C)(Oc1ccc(C2(c3ccc(OC(C)(CC)C(=O)O)cc3)CCCCC2)cc1)C(=O)O` (stereo unspecified), the Potency entry in assay [6], in assay [1], in assay [2], in assay [3], in assay [4] and in assay [5] was “inactive” in each case. Moreover, in assay [7] (at 42.5 µM (top of the series)), the activity change, positive = activation was 9.22% (inactive).
